SENP7 block: blocks the human protease SENP7. actives 1.5% (n = 330,000). recombinant SENP7, Z-RLRGG-aminoluciferin luminescence, 40 min. Q9BQF6. AID 434973. inhibition, % at 5 µM;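 active = inhibition above about 50% at the single test dose, limit read from the data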;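 also: plate controls were DMSO with enzyme for no effect and no enzyme buffer wells for full effect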
SENP6 block: SENP6 protease inhibition; Recombinant SENP6 catalytic domain, aminoluciferin luminescence; actives 1.8% (n = 330,000); AID 2599; Q9GZR1; inhibition, % at 10 µM;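 active = inhibition above about 50% at the single tested dose, limit read from the data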;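 also: plate controls were DMSO wells with enzyme for no effect and DMSO wells lacking enzyme for full effect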
SENP8 block-1: inhibitors of human SENP8 protease | actives 0.64% (n = 360,000) | recombinant SENP8, Nedd8 substrate fluorescence | inhibition, % at 20 µM | AID 602440 | Q96LD8; in the data active = inhibition mostly above about 40%, no sharp cut-off; inactive = mostly below about 27%
Target sequence (Q96LD8 whole entry, looked up): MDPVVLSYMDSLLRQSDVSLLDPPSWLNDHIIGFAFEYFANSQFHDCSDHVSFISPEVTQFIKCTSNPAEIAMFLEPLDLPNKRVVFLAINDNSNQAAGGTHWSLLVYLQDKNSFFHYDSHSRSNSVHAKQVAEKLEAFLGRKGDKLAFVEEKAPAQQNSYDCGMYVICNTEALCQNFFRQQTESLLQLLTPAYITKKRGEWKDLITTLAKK
HSP90 inh: HSP90 refolding inhibition in rabbit reticulocyte lysate | luciferase refolding luminescence, 3 h | inhibition, % at 5.6 µM | actives 0.91% (n = 290,000);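 active = inhibition above the screen-wide mean plus 3 SD, computed separately per campaign, cut at about 16% in these data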;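 also: 0% = DMSO wells and 100% = 60 µM geldanamycin wells; inhibitors lower the luminescence because luciferase stays unfolded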
SENP8 block-2: blocks the human protease SENP8. inhibition, % at 10 µM. purified SENP8, Z-RLRGG-aminoluciferin cleavage, luminescence. Q96LD8. actives 1.2% (n = 330,000). AID 2540; in the data active = inhibition above about 50%
* hit, by the source's call; i = inactive; / = no result shown. Compounds with a hit are over-represented: about 2.8% of the library has one in this group of screens.

SMILES	SENP7 block	SENP6 block	SENP8 block-1	HSP90 inh	SENP8 block-2
CCN(CC)CC(=O)Nc1cccc2c1C(=O)c1ccccc1C2=O	0.1	1.4	40.1*	2.5	-4.0
O=C(c1ccc(Cl)s1)N1CCN(c2ncccn2)CC1	1.1	-19.9	5.8	0.5	1.5
CCc1ccccc1OC[C@@H](O)CN[C@H]1CCCc2ccccc21	-3.6	13.3	15.7	/	-1.9
FC(F)(F)C1=Nc2cccc3cccc(c23)N1	21.9	-12.9	61.6*	/	12.5
O=C(O)CCCCCNC(=O)c1cccc(Br)c1	0.9	-0.9	5.8	-0.7	-2.7
O=C1C(Cl)=C(NC(=O)c2ccccc2)C(=O)C(Cl)=C1NC(=O)c1ccccc1	8.0	-4.5	34.4	70.9*	8.8
CC1(O)c2ccccc2C(=O)N1CCc1ccccc1F (stereo unspecified)	10.2	3.7	53.2*	-1.1	-3.9
Cc1ccc(NC(=O)c2sc(N)nc2-c2ccc([N+](=O)[O-])cc2)cc1C	7.6	-21.8	28.0	5.2	-5.0
Oc1ccc(Br)cc1CNc1cnc2ccccc2c1	-7.4	5.9	-329.6	-1.8	-6.2
CC(C)(C)NC(=S)N/N=C\c1ccc(-c2ccc([N+](=O)[O-])cc2)o1	-1.5	5.6	-7.0	2.0	-6.3
COCC(=O)Nc1ccccc1Br	4.5	-7.3	18.9	-2.2	-2.9
c1ccc(-c2nc3ccccc3o2)nc1	-3.2	12.7	-6.6	-2.1	-7.9
O=[N+]([O-])c1ccc(N=Cc2sc3ccccc3c2O)cc1	-9.6	30.8	-129.4	14.8	26.4
CCOc1ccc(OCc2ccc(C(=O)NN)o2)cc1	-3.4	-5.3	-1.1	16.2*	-2.8
Oc1cc2c(cc1O)C1c3ccc(O)c(O)c3OCC1(O)C2 (stereo unspecified)	9.7	4.5	69.2*	-0.7	2.0
C#CCOCCOCCOCCNc1nc(N2CCN(C(=O)[C@H](CCC(=O)O)n3cc([C@@H](N)CCCCN)nn3)CC2)nc(N2CCN(C(=O)[C@H](CCCCN)n3cc([C@@H](N)CC(N)=O)nn3)CC2)n1	-0.7	-0.4	15.2	/	1.9
CCN(CC)S(=O)(=O)c1cccc(NC(=O)COc2ccc(F)cc2Br)c1	6.1	1.8	3.4	-0.6	0.3
CCCCn1c(NC(=O)c2ccc(F)cc2)c(C#N)c2nc3ccccc3nc21	18.9	92.2*	/	/	95.2*
CSc1nc(O)c(C(c2ccc(F)cc2)c2c(O)nc(SC)[nH]c2=O)c(=O)[nH]1	1.4	-3.5	16.9	/	9.1
COc1ccc(N=Cc2c(O)c3ccccc3n2C(C)=O)cc1	2.2	33.1	-91.4	4.2	5.2
Cc1ccc(CNC(=O)COC(=O)c2cc(C)oc2C)cc1	7.4	-0.1	19.0	/	-7.0
O=C(O)c1cc(N/N=C/c2ccc(-c3ccccc3)cc2)ccc1Cl	/	/	-101.7	29.3*	/
CN1CCN(C2=C(NS(=O)(=O)c3cccs3)C(=O)c3ccccc3C2=O)CC1	7.3	16.7	30.1	-0.2	9.1
Oc1cc(NCc2ccc(F)cc2)cc2cccnc12	3.5	22.9	-23.7	/	10.4
CSCCC(NC(C)=O)C(=O)Oc1ccc2c3c(c(=O)oc2c1)CCCC3 (stereo unspecified)	/	/	-282.8	0.1	/
SMILES	SENP7 block	SENP6 block	SENP8 block-1	HSP90 inh	SENP8 block-2
CC(C)CN1C(=O)/C(=C/c2ccco2)NC1=S	5.0	11.0	17.8	-0.9	-1.3
COC(=O)c1cccc(-n2sc3ccccc3c2=O)c1	19.1	70.1*	8.2	/	57.0*
CCOC(=O)C(C(=O)OCC)c1cc(Br)c2noc3c2c1C(=O)c1ccccc1-3	23.4	65.4*	87.1*	0.9	21.7
O=C(CSc1ccc(-c2ccco2)nn1)Nc1ccc(F)cc1	10.5	-5.2	-5.0	-3.2	-10.8
CCOCc1cn(CC(=O)c2ccc([N+](=O)[O-])cc2)c(C)nc1=N	6.9	-12.8	35.1	-5.8	7.4
Cc1c(C#N)c(O)[nH]c(=O)c1N=Nc1ccc(Br)cc1C(=O)O	/	/	45.5*	0.3	/
COC(=O)c1[nH]c2ccccc2c1NC(=O)Oc1ccccc1	-12.8	27.7	i	4.6	-13.2
C[C@@](Cc1ccc(O)c(O)c1)(NN)C(=O)O	/	/	39.2*	2.9	/
CCCOC(=O)CCCN1C(=O)/C(=C2\SC(=S)N(CCCC(=O)OCCC)C2=O)SC1=S	-10.6	-3.2	37.7*	-1.4	3.1
Nc1ccc(NC2C[C@@H](C(=O)O)NC2=O)cc1 (stereo partly specified)	3.0	6.6	13.1	-2.6	-6.8
